# Test results taken from the supplement of paper PMC6555819.
# Tested on: VDR:RXRa (NR concentration 270 nM, RXRa partner concentration 90 nM)
# Test: PBM binding z-score (relative to random genomic background probes); higher = stronger binding; sequences stand for … in GC…GCGATTGACAGCGTAGAATGAAGG
# Procedure: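 Protein-binding microarray (Agilent 4x180K custom design, double-stranded 60-nt probes: 5' GC cap, 34-nt variable region, 24-nt constant primer region; full probe sequence given). Purified or IVT nuclear receptor:RXRα heterodimers (3:1 NR:RXRα, mostly 270:90 nM) or homodimers were incubated for 1 h in PBS with 2% milk and no ligand, then detected with Alexa488 antibodies. Fluorescence from o1-orientation probes (~5 replicates averaged) was converted to z-scores against 500 random hg19 background probes. Variable regions are seed direct-repeat (DR0–DR5) sites, all their single-nucleotide variants and half-site ablations.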
row,Sequence,PBM binding z-score
1,AGAATGAGGTTATACGTAGATCAGGCAAGAAAGT,1.46
2,TCTATTAGTTGAAGAGCAACCGACGAGTCCGTTT,0.538
3,TCTAACAGGCCAGAGGGTCACTCAAGAGGTACGG,1.76
4,GTACCAAGGTGAATAGGTCGTCGATGAGTAGGCG,0.97
5,AATACAGCGTCATCGTAGGCCAGAGTACGCACAG,-0.373
6,TCGAGTAGTTTAGTCGGGGCATTCAGCCAACATA,0.157
7,CGTCAAAGTTCAACTCAGGTAACGTAAAGCACGC,4.45
8,CCTTTCGGGTCAAGGTTATAGCACGGGTGGTACG,3.79
9,CGTCCAAGGTCATAGGAGGACAGTGAAGACAGAT,5.21
10,ACTATTAGTTGAGAGGAGGGCAACCGATAGGTTG,0.152
11,CAAACTTGGTCAAGAGGTCAAAGTCCGCTTCCCG,5.4
12,GGAACGAGGGCATTCGAGTGGATAGCATGGCGAT,1.32
13,TCTGCTAGGTCAGTTCGTCAGCTAACGAGCTGCC,0.144
14,TCATTTAGGTAAAGGTGAAAGTCGAACGATATGA,1.23
15,CGAACGAGGGCATGACTTGATAGCAAATGCCGAT,0.573
16,CCTAGCAGGCCAATCTGGGTCCCTCAAGGCTTGA,-0.831
17,TGTCAAAGTTCAAAGGTAACGTTAGTATCCACAC,4.9
18,CCTTACGGGTCACGAGGTTATTGCACGACGAGCG,5.3
19,GTACCAAGGCGAATAGGTCGTTGATGAGTAGGCG,-0.145
20,TCTCGGAGCACACGAAAGGTCAGAGCTCGACATC,2.26

row,Sequence,PBM binding z-score
1,CCTAGTTGGTCAAGGACACACACGCTATAGGTAC,0.744
2,CGAAATAGGTCATCCAGGACAGTGAATACATTGA,5.63
3,AGAATGAGGTTAAGAGCAGGGAAACAGAATACAT,0.967
4,CGTCCAAGGACAAAGGTCAGTGAAGAGATGACGG,2.64
5,TCTATTAGTTGAAGGGCAACCGTCGAGTCCGTTT,0.884
6,GCAGACAGGTGAAACTCAGGTAACTCAGGGTGGC,-0.101
7,AGAATGAGGTTATTAAGATCAGGAAATTGCGGTC,2.43
8,CCTCGGAGGACAGAGGGTCAGAGCTGTCCGCTTT,0.544
9,TAACCAAGGTGAGCTGAGGTCGTTGATCCAACTC,4.26
10,CCGACTGGGGCATAAGGTTACCTTAAGCCAGCCC,0.0606
11,CCTAGTTGGGCAAGGTCACACACGCTATAGGTAC,3.84
12,TGAATGTGGTTATAAGATCAGGGAACGTTGCAAA,0.157
13,CGTCCAAGGTCAGAGAGGTTAGTGAATGCCGAGT,5.8
14,TCGAGTAGGTTACCAATGGGGCATTCAACTTTCT,0.521
15,CCTATTAGGTGACCATAAGGGCAACCGAAGCTCG,0.646
16,CAGCCTAGGTCACGGCCAGTATAGGAGGAACGTT,2.68
17,TAATATAGGTAAAGGTGAAAGTCGAACGATATGA,1
18,ATCGAAAGGTCGACGAGGTAAGTATACACCGTTT,4.59
19,GCTAGTTGCTCAGTAAAAGGTCACACACCGGTCG,3.73
20,GCTAGTTGGTCAGTAACAGGTCACACACCGGTCG,1.68
